This is an account of results in PubChem BioAssay (NCI).

Test systems include NCI-H23 lung; NCI-H226 lung; NCI-H322M lung; HOP-62 NSCLC; NCI-H460 lung; HOP-92 NSCLC; NCI-H522 lung; A549/ATCC NSCLC; 786-0 renal; COLO 205 colon.
Common to all, as to assay: NCI-60 one-dose screen, 48 h (100 = growth as untreated, 0 = no growth, -100 = all killed)
Holding throughout (settings): 10 µM unless noted

Compounds without any hit were thinned out: in the full panel of roughly 83,000, 20% have a hit.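 96-well plates, one dose, 48 hours. Percent growth reported; active if below 10.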 A number with no mark means an inactive call. The source made the active and inactive calls.

As to `N#C/C(=C\c1ccc(Br)cc1)n1nnc2ccc(F)cc21`, the growth in the test with NCI-H23 lung was 16%; in the test with NCI-H226 lung, 2.99% (active); in the test on NCI-H322M lung, 9.42% (active); in the test on HOP-62 NSCLC, 31.4%; with NCI-H460 lung, -35.9% (active); in the test with HOP-92 NSCLC it was 36.7%. Moreover, the growth was -18.2% (active) with NCI-H522 lung, 16.6% in the test on A549/ATCC NSCLC, -73.8% (active) in the test with 786-0 renal and -12.9% (active) in the test on COLO 205 colon.

Take `CN1CCN(c2ccc(C(=O)Nc3cccc(C#Cc4cccc5[nH]nc(N)c45)c3)cc2C(F)(F)F)CC1`: the growth in the test with NCI-H23 lung was -51.9% (active); in the test on NCI-H226 lung, 15.6%; with NCI-H322M lung, -24.6% (active); with HOP-62 NSCLC it was -63.7% (active); with NCI-H460 lung it was -68.4% (active); in the test with HOP-92 NSCLC it was -11.8% (active). The growth was -59.1% (active) in the test on NCI-H522 lung, -67.2% (active) in the test with A549/ATCC NSCLC, -70.4% (active) with 786-0 renal and -72.9% (active) with COLO 205 colon.

With `CN1CCN(c2ccc(NC(=O)c3nc4ccc5[nH]ncc5c4c4c3CCCC4)cc2C(F)(F)F)CC1`, the growth in the test with NCI-H23 lung was 90.2%; in the test on NCI-H226 lung, 80%; with NCI-H322M lung, 86.3%; with HOP-62 NSCLC it was 72.2%; in the test on NCI-H460 lung, -55.4% (active); with HOP-92 NSCLC, 49.2%. In addition, the growth with NCI-H522 lung is 76.7%; in the test on A549/ATCC NSCLC it was 60.2%; in the test on 786-0 renal, 34.3%; with COLO 205 colon, 59.3%.

Take `CC1=C(Nc2ccc(N3CCN(C)CC3)cc2)C(=O)c2cncnc2C1=O`: the growth is 72.6% in the test on NCI-H23 lung; 99% in the test on NCI-H226 lung; 101% with NCI-H322M lung; 107% in the test on HOP-62 NSCLC; 25.2% with NCI-H460 lung; -28.6% (active) in the test on HOP-92 NSCLC. For the same compound, the growth in the test with NCI-H522 lung was 84.9%; in the test on A549/ATCC NSCLC, 92.6%; with 786-0 renal, 107%; in the test on COLO 205 colon, 124%.

For the compound `CC(C)OC(=O)c1ccc2[nH]c(O)c(C(=Nc3ccc(N(C)C(=O)CN4CCN(C)CC4)cc3)c3ccccc3)c2c1`, the growth was -59.9% (active) with NCI-H23 lung; 20.1% with NCI-H226 lung; -6.59% (active) with NCI-H322M lung; -68.8% (active) in the test on HOP-62 NSCLC; -57.9% (active) with NCI-H460 lung; 1.36% (active) in the test on HOP-92 NSCLC. The growth with NCI-H522 lung is -60.6% (active); with A549/ATCC NSCLC it was -46.7% (active); in the test on 786-0 renal, -92.4% (active); in the test on COLO 205 colon, -59.4% (active).

Consider `C=C(C)[C@@H]1CC[C@]2(C)[C@H](CC=C3[C@@H]4[C@H](C)[C@@H](C)CC[C@]4(CO)CC[C@]32C)[C@@]1(C)CCCN`, for which the growth was 60.9% in the test with NCI-H23 lung; 84.5% in the test with NCI-H226 lung; 43.7% in the test with NCI-H322M lung; -63.1% (active) in the test on HOP-62 NSCLC; -81.9% (active) with NCI-H460 lung; 4.6% (active) with HOP-92 NSCLC. Also, the growth was -41.8% (active) with NCI-H522 lung, -31.6% (active) with A549/ATCC NSCLC, 39.3% in the test with 786-0 renal and -57.2% (active) in the test with COLO 205 colon.

`CC(C)=CCC[C@](C)(O)[C@H]1CC[C@]2(C)[C@@H]1CC[C@@H]1[C@@]3(C)Cc4nccnc4C(C)(C)[C@@H]3CC[C@]12C`: the growth is 66.9% in the test on NCI-H23 lung; 74.6% in the test with NCI-H226 lung; 100% with NCI-H322M lung; 94.6% with HOP-62 NSCLC; 73.6% with NCI-H460 lung; 93.2% with HOP-92 NSCLC. Also, the growth is 62.8% with NCI-H522 lung, 46.3% in the test with A549/ATCC NSCLC, 78.6% in the test with 786-0 renal and 76.3% in the test on COLO 205 colon.

On to `Cc1cccc(N2CCN(CC(O)COc3ccc(Cl)cc3)CC2)c1` (stereo not given), for which the growth with NCI-H23 lung was 109%; with NCI-H226 lung it was 105%; in the test on NCI-H322M lung, 104%; in the test with HOP-62 NSCLC, 100%; with NCI-H460 lung it was 112%; in the test with HOP-92 NSCLC it was 88.1%. In addition, the growth with NCI-H522 lung was 94.1%; in the test with A549/ATCC NSCLC, 117%; with 786-0 renal, 98%; with COLO 205 colon it was 98%.

In the case of `COc1ccc(/C=C2\COc3ccc(O)c(O)c3C2=O)cc1`, the growth in the test on NCI-H23 lung is 33.2%; with NCI-H226 lung it was 67.4%; in the test on NCI-H322M lung, 47.9%; with HOP-62 NSCLC, 10.8%; in the test with NCI-H460 lung, 19.2%; in the test with HOP-92 NSCLC, -6.45% (active). The growth was -60.5% (active) in the test on NCI-H522 lung, 38.1% with A549/ATCC NSCLC, -40.9% (active) in the test with 786-0 renal and 66.2% with COLO 205 colon.

On to `Clc1ccc(Nc2nnc(COc3ccccc3)c3ccccc23)cc1`, for which the growth is 4.18% (active) in the test with NCI-H23 lung; 1.78% (active) in the test with NCI-H226 lung; 21.2% in the test on NCI-H322M lung; 13.1% in the test with HOP-62 NSCLC; 3.1% (active) with NCI-H460 lung; -28% (active) in the test with HOP-92 NSCLC. Further, the growth is -17.4% (active) in the test on NCI-H522 lung, 4.64% (active) in the test on A549/ATCC NSCLC, 5.25% (active) with 786-0 renal and -5.75% (active) in the test on COLO 205 colon.

In the case of `Cn1cc(-c2csc(-c3c[nH]c4ccc(Br)cc34)n2)c2cnccc21`, the growth with NCI-H23 lung was -64.2% (active); in the test with NCI-H226 lung it was -55.7% (active); with NCI-H322M lung it was -44.5% (active); in the test on HOP-62 NSCLC, -66.7% (active); in the test on NCI-H460 lung it was -82.4% (active); in the test with HOP-92 NSCLC, -86.2% (active). In addition, the growth was -66.8% (active) in the test with NCI-H522 lung, -77.5% (active) in the test on A549/ATCC NSCLC, -90.5% (active) with 786-0 renal and -72.9% (active) in the test with COLO 205 colon.

In the case of `C/C(=C(/c1ccc(Cl)cc1)c1ccc(OCCN2CCCC2)cc1)c1ccc(Cl)cc1`, the growth with NCI-H23 lung is 80.3%; with NCI-H226 lung, 107%; with NCI-H322M lung, 92.9%; in the test with HOP-62 NSCLC, 104%; with NCI-H460 lung, 70.6%; in the test with HOP-92 NSCLC it was 69.5%. The growth with NCI-H522 lung is 88.8%; in the test on A549/ATCC NSCLC, 63.4%; in the test with 786-0 renal, 82.7%; with COLO 205 colon it was 48.5%.

As to `Cc1cc2c(O)c(-c3cc(Cl)ccc3Cl)c3sc(=O)oc3c2cc1C`, the growth in the test with NCI-H23 lung is 44.2%; in the test with NCI-H226 lung, 58%; in the test with NCI-H322M lung, 89.8%; in the test on HOP-62 NSCLC it was 87.8%; in the test with NCI-H460 lung it was 34.4%; with HOP-92 NSCLC, -15.5% (active). Besides, the growth in the test with NCI-H522 lung was 26.4%; in the test on A549/ATCC NSCLC, 60.2%; in the test with 786-0 renal, 83.8%; in the test on COLO 205 colon it was 112%.
